Screening data as filed in PubChem BioAssay.
APOBEC3G inh = blocks human APOBEC3G single-stranded DNA deamination; Q9HC16; recombinant A3G, ssDNA deamination FAM/TAMRA fluorescence; inhibition, % at 20 µM; hit rate 0.28% among 330,000;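 active means inhibition of at least 40% at 20 µM, with no more than 30% in the related APOBEC3A deaminase screen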
Target sequence (Q9HC16 whole entry, looked up): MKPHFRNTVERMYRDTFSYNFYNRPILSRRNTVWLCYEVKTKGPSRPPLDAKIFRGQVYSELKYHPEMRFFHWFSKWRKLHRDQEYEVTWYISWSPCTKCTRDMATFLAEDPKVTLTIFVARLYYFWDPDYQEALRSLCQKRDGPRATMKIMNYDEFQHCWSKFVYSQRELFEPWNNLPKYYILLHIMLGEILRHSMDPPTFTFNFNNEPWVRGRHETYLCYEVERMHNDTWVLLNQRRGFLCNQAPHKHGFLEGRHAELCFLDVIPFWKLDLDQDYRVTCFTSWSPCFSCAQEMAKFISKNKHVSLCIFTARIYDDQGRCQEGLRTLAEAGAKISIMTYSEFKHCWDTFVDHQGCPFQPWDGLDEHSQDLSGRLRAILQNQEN
PfM18AAP inh = PfM18AAP enzyme inhibition | AID 1822 | hit rate 1.2% among 290,000 | recombinant PfM18AAP, H-Glu-NHMec fluorogenic cleavage | inhibition, % at 7.35 µM;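 active means inhibition above the campaign mean inhibition over all tested compounds plus 3 SD, cut at about 28% in these data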
CR mimetic SO = yeast age-related superoxide inhibition as caloric restriction mimetic. superoxide response (% of plate mean), % at 10 µM. hit rate 0.18% among 330,000. S. cerevisiae aged cells, superoxide DHE fluorescence; stronger effect = lower value;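 active means superoxide response under a set limit, about three screen SD below normal, cut at about 65% in these data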;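 further: yeast aged for seven days with compound at 30 °C before DHE staining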
PfGluPho inh = PfG6PD (Plasmodium falciparum) enzyme inhibition; PfGluPho enzyme, NADPH resazurin-diaphorase fluorescence; inhibition, % at 20 µM; hit rate 0.78% among 350,000; AID 504690;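 active means inhibition reaching at least a set limit at 20 µM in the primary screen, cut at about 59% in these data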
APOBEC3A inh = human APOBEC3A DNA deaminase inhibition | P31941 | recombinant A3A, FAM/TAMRA ssDNA deamination fluorescence | inhibition, % at 20 µM | hit rate 0.41% among 330,000;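 active means at least 40% inhibition at 20 µM here, with at most 30% in a related deaminase screen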
Target sequence (P31941 whole entry, looked up): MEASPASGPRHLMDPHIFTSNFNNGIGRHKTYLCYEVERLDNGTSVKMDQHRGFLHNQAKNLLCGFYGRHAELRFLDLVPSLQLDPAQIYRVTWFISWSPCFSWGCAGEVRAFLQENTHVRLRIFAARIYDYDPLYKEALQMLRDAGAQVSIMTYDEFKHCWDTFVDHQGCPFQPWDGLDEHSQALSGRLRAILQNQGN
PfGluPho conf = confirmation of Plasmodium falciparum G6PD inhibitors; shares compounds with PfGluPho inh; recombinant PfGluPho, NADPH-diaphorase-resazurin fluorescence; inhibition, % at 20 µM; hit rate 34% among 2,400;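 active means inhibition of at least 50% at 20 µM in any single replicate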
Diaph ctr 10uM = inhibits diaphorase or oxidizes, flagging false PfG6PD hits; shares compounds with PfGluPho inh; diaphorase-coupled resazurin reduction, fluorescence, NADPH 10 uM; inhibition, % at 20 µM; hit rate 39% among 820;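 active means average inhibition reaching 50% or more with the compound at 20 µM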;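 further: resorufin red fluorescence formed as diaphorase reduces resazurin using NADPH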
Diaph ctr 30uM = inhibits diaphorase or oxidizes, flagging false PfG6PD hits. shares compounds with PfGluPho inh. Diaphorase/resazurin coupled assay, resorufin fluorescence, 30 uM NADPH. inhibition, % at 20 µM. hit rate 29% among 820. AID 504863;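 active means inhibition averaging 50% or more, tested at 20 µM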
Each line names hits and unclear results; the compound was inactive in the other large screens (follow-up assays come after a bar, where shown). Only some compounds are listed: those with a hit (about 2.4% of all), similar ones and a draw of the others.

O=[N+]([O-])c1ccc2nc(/C=C/c3ccc(Cl)cc3)[nH]c2c1	PfGluPho inh 62 | PfGluPho conf inactive
Cc1cc(C)c(C)c(S(=O)(=O)Nc2ccccc2N2CCOCC2)c1C	PfGluPho inh 65 (no result: PfM18AAP inh) | PfGluPho conf inactive
COc1ccccc1C(=O)NNC(=O)C12CC3CC(CC(C3)C1)C2	none
Cc1ccc2c(c1)/C(=N/OS(=O)(=O)c1ccccc1)CCS2	none
O=C1C(F)=CC(COC(c2ccccc2)(c2ccccc2)c2ccccc2)OC1n1cc(F)c(=O)[nH]c1=O (stereo unspecified)	PfGluPho inh 59 (no result: APOBEC3G inh, PfM18AAP inh, CR mimetic SO, APOBEC3A inh) | PfGluPho conf inactive
CC1CCc2c(nc3sc4c(c3c2N)CCCC4)C1 (stereo unspecified)	PfGluPho inh 95 | PfGluPho conf 57 | Diaph ctr 10uM 51 | Diaph ctr 30uM inactive
CC1=CC(=O)C(C(C)C)=C/C1=N/OS(=O)(=O)c1ccccc1	PfGluPho inh 104.6 | PfGluPho conf 95.6 | Diaph ctr 10uM 72.7 | Diaph ctr 30uM 77.4
NC1=CC(=O)C(=O)c2ccccc21	PfGluPho inh 71 (no result: APOBEC3G inh, PfM18AAP inh, CR mimetic SO, APOBEC3A inh) | PfGluPho conf inactive
O=C(c1cccc(C(=O)N2CCN(c3ncccn3)CC2)c1)N1CCN(c2ncccn2)CC1	none
O=C(COC(=O)c1cccc(Br)c1)NC1CCCCCCC1	none (no result: APOBEC3G inh, PfM18AAP inh, CR mimetic SO, APOBEC3A inh)
O=C(Nc1cccc(Cl)c1)c1ccc(-n2cncn2)c([N+](=O)[O-])c1	PfGluPho inh 61 | PfGluPho conf inactive
Oc1c(Cl)cc(Cl)cc1/C=C/c1ccc2cccc(O)c2n1	PfGluPho inh 81 | PfGluPho conf inactive
S=c1[nH]c(-c2ccccc2)cn1/N=C/c1ccc(Br)cc1	none
CC(C)c1ccccc1OCCNC(=S)NC(=O)c1cccnc1	PfGluPho inh 67 | PfGluPho conf inactive
CCC1(c2ccccc2)NC(=O)N(CC(=O)NCc2ccc(C)cc2)C1=O (stereo unspecified)	none
Cc1ccc(Cl)cc1NC(=O)c1cc2ccccc2cc1O	PfGluPho inh 61 | PfGluPho conf inactive
COC(=O)c1c(NC(=O)CN2C(=O)C(=O)N(CC(C)C)C2=O)sc2c1CCCCC2	none
Cc1ccc(/C=C2/C(=O)ON=C2c2ccccc2)o1	none
O=c1[nH]c2cc3c(cc2cc1CN(Cc1ccccc1)Cc1nnnn1Cc1ccco1)OCCO3	PfM18AAP inh 29.7, PfGluPho inh 76.2 (no result: APOBEC3G inh, CR mimetic SO, APOBEC3A inh) | PfGluPho conf inactive
COC(=O)c1ccc(O)cc1	none (no result: CR mimetic SO)
O=[N+]([O-])c1ccc2nc(C(O)C(O)c3nc4ccc([N+](=O)[O-])cc4[nH]3)[nH]c2c1 (stereo unspecified)	none
CC(C)CNC(=S)N(CCO)Cc1cc2cc3c(cc2[nH]c1=O)OCO3	none
O=C(Nc1ccc(Cl)cc1)c1ccc(-n2cncn2)c([N+](=O)[O-])c1	PfGluPho inh 84 | PfGluPho conf inactive
CCOc1ccc(CN2C(=O)c3ccccc3C2=O)cc1C(=O)Nc1nnc(SCC)s1	none
CC1(C)Nc2ccc(O)cc2-c2c1ssc2=S	PfGluPho inh 72.0 | PfGluPho conf 54.5 | Diaph ctr 10uM inactive | Diaph ctr 30uM inactive
O=C1COc2ccc(-c3csc(NCCc4ccccc4)n3)cc2N1	PfGluPho inh 61 | PfGluPho conf inactive
c1cncc(CNc2ccc3c(c2)OCO3)c1	PfGluPho inh 67.8 | PfGluPho conf 58.1 | Diaph ctr 10uM inactive | Diaph ctr 30uM inactive
C=CCNc1nc(S(=O)Cc2ccc(C)cc2)nc2c1CCCC2 (stereo unspecified)	none
CCCCn1c(N)c(N(CC(C)C)C(=O)CCN2C(=O)C3CC=CCC3C2=O)c(=O)[nH]c1=O (stereo unspecified)	none (no result: APOBEC3G inh, PfM18AAP inh, CR mimetic SO, APOBEC3A inh)
CNC(=O)C1CN(C(=O)c2cccc(S(=O)(=O)N3c4ccccc4CC3C)c2)c2ccccc2O1 (stereo unspecified)	none (no result: PfM18AAP inh)
CCCCCCSc1ccc([C@@H]2[C@@H]3C(=O)N(C)C(=O)[C@@H]3[C@]3(C(=O)OC)CCCCN23)cc1	none (no result: PfM18AAP inh)
O=C1C=C(O)c2[nH]c(=O)ccc2C1=O	PfGluPho inh 69.1 (no result: APOBEC3G inh, PfM18AAP inh, CR mimetic SO, APOBEC3A inh) | PfGluPho conf inactive
Nn1c(SCC(=O)NC2CCS(=O)(=O)C2)nc2scc(-c3ccccc3)c2c1=O (stereo unspecified)	none (no result: PfM18AAP inh)
CC1=CC(C)(C)Nc2ccc(OC(=O)CN3C(=O)c4ccccc4C3=O)cc21	PfGluPho inh 75 | PfGluPho conf inactive
COc1ccc(N=C2SCC(=O)N2C)cc1	none (no result: APOBEC3G inh, PfM18AAP inh, CR mimetic SO, APOBEC3A inh)
CC(=O)NC1(C(Cl)(Cl)Cl)Oc2ccccc2O1	none
COC(=O)c1ccc(CCc2cc(O)ccc2O)cc1	none (no result: APOBEC3G inh, PfM18AAP inh, CR mimetic SO, APOBEC3A inh) | PfGluPho conf inactive
COc1ccc(OC)c(/C=C/c2ccnc3ccccc23)c1	none (no result: APOBEC3G inh, PfM18AAP inh, CR mimetic SO, APOBEC3A inh)
CCCc1cc(=O)n2[nH]c(-c3ccccc3)cc2n1	none
CCOC(=O)c1cc2c(=O)n3cccc(C)c3nc2n(Cc2ccco2)c1=NC(=O)c1cccnc1	PfGluPho inh 60 (no result: APOBEC3G inh, CR mimetic SO, APOBEC3A inh) | PfGluPho conf inactive
COC(=O)CCCC1=CC2=CC(=O)C(C)(OC(=O)c3cccs3)C(=O)C2=CN1Cc1ccco1 (stereo unspecified)	PfGluPho inh 73.1 (no result: PfM18AAP inh) | PfGluPho conf inactive
O=C1C(O)=CC(=C(c2ccccc2)c2ccccc2)c2ccccc21	PfGluPho inh 117 (no result: APOBEC3G inh, PfM18AAP inh, CR mimetic SO, APOBEC3A inh) | PfGluPho conf inactive
O=C(CCl)Nc1cn(-c2ccccc2)nc1-c1ccc(F)cc1	none
Cc1ccc(C)c(CN2C(=O)COc3ccc(C(=O)c4ccccc4C(=O)O)cc32)c1	PfGluPho inh 61 | PfGluPho conf inactive
Oc1ccc(N2CCN(C(=S)NCCc3ccccc3)CC2)cc1	PfGluPho inh 67.2 | PfGluPho conf inactive
Cc1c(C(=O)Nc2ccncc2)sc2nc(-c3ccc(F)cc3)cn12	PfGluPho inh 84 | PfGluPho conf inactive
CC1=CC(=O)C=C(C)C1=NOS(=O)(=O)c1ccccc1	PfGluPho inh 112.4 (no result: APOBEC3G inh, CR mimetic SO, APOBEC3A inh) | PfGluPho conf 111.4 | Diaph ctr 10uM 102.7 | Diaph ctr 30uM 100.5
Cc1c(Cc2ccc3c(c2)OCO3)sc(NC(=O)c2cccc3ccccc23)c1C(N)=O	PfGluPho inh 87 | PfGluPho conf inactive
COC(=O)CCCC1=CC2=CC(=O)C(C)(OC(=O)c3cccs3)C(=O)C2=CN1CCCOC(C)C (stereo unspecified)	PfGluPho inh 61.5 (no result: PfM18AAP inh) | PfGluPho conf inactive
Cc1cccc(-c2n[nH]c(=S)n2/N=C/C=C/c2ccco2)c1	none
O=C(OCc1ccccc1)N1CCC2CC1c1cc(/C=C/CCCSc3ncccn3)ccc12 (stereo unspecified)	none (no result: APOBEC3G inh, PfM18AAP inh, CR mimetic SO, APOBEC3A inh)
COc1cc([N+](=O)[O-])ccc1-c1ccc(/C=C2\C(=O)ON=C2c2ccccc2)o1	PfGluPho inh 73.5 (no result: APOBEC3G inh, PfM18AAP inh, CR mimetic SO, APOBEC3A inh) | PfGluPho conf inactive
Cc1nc(NS(=O)(=O)c2ccccc2)sc1C(=O)N/N=C/c1ccccc1	PfGluPho inh 74.1 | PfGluPho conf inactive
COc1cccc(-c2nn(C)c3sc(C(=O)NCc4ccc5c(c4)OCO5)cc23)c1	none
